Assay outcomes as filed in PubChem BioAssay.
LYPLA1 counter = blocks human lysophospholipase 1, a PME1 counter-screen; recombinant LYPLA1, FP-Rh probe fluorescence polarization; AID 2174; hit rate 0.16% among 320,000; inhibition, % at 5.9 µM; O75608;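 active means inhibition above the mean of all tested compounds plus 3 SD, set per campaign, cut at about 14% in these data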;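 further: inhibitors block serine hydrolase probe labeling of LYPLA1 so polarization falls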
Target sequence (O75608 whole entry, looked up): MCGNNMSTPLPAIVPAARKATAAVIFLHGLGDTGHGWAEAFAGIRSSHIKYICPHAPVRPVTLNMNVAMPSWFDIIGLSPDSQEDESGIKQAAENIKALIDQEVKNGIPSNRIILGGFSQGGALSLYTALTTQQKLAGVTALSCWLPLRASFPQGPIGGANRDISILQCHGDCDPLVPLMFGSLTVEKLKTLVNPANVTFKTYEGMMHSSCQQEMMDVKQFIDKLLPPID
Fam108B counter = blocks mouse Fam108B hydrolase in RBBP9 counter-screen; recombinant Fam108B, FP-Rh probe fluorescence polarization; inhibition, % at 9.51 µM; hit rate 0.33% among 300,000; AID 1947;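 active means inhibition above the screen mean inhibition plus 3 SD, computed separately per campaign, cut at about 18% in these data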;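 further: inhibitors lower polarization as less probe binds the enzyme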
PP5 inh = PP5 (human) phosphatase inhibition | P53041 | purified PP5c, OMFP substrate fluorescence | inhibition, % at 6.7 µM | hit rate 0.18% among 320,000 | AID 1987;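 active means inhibition above the campaign's mean inhibition across all tested compounds plus 3 SD, cut at about 9.5% in these data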
LYPLA2 inh = counter-screen for PME1 inhibitors: inhibitors of human LYPLA2; O95372; recombinant LYPLA2, FP-Rh probe fluorescence polarization; inhibition, % at 5.9 µM; hit rate 0.38% among 320,000; AID 2177;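 active means inhibition above the screen-wide mean plus 3 SD, limit set per campaign, cut at about 26% in these data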
PP1 counter = blocks human PP1-alpha phosphatase, a PP5 counter-screen; inhibition, % at 6.7 µM; hit rate 0.9% among 320,000; P62136; AID 2235; purified PP1alpha, OMFP fluorescence;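 active means inhibition above the mean inhibition of all tested compounds plus 3 SD, computed separately for each screening campaign, cut at about 15% in these data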
Target sequence (P62136 whole entry, looked up): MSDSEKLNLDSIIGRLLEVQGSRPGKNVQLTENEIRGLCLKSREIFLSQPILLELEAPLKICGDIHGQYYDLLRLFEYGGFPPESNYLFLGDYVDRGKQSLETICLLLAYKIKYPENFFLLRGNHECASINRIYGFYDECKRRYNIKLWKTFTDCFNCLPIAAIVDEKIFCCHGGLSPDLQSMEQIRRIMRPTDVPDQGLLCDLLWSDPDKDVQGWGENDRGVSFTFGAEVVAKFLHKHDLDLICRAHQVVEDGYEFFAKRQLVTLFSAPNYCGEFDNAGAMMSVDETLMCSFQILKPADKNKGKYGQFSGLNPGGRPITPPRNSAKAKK
PME-1 primary = blocks human protein phosphatase methylesterase 1; hit rate 0.53% among 320,000; inhibition, % at 5.9 µM; Q9Y570; recombinant PME-1, FP-Rh probe fluorescence polarization;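 active means inhibition above the campaign mean of all compounds plus 3 SD, cut at about 26% in these data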;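 further: competitive labeling of PME-1 active site by serine hydrolase directed probe; inhibitors block probe labeling so polarization falls and inhibition rises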
Each line names hits and unclear results; the compound was inactive in the other large screens. Rows were chosen to be rich in hits. Some 1.8% of all compounds tested hit in one or more screens of this group.

CCOC(=O)c1[nH]c(C)c(C(=O)OCC(=O)N(Cc2ccccc2)C(C)C)c1C	none (no result: Fam108B counter)
COc1ccc(C2C(C(=O)c3ccc(C)o3)=C(O)C(=O)N2c2cc(C)on2)cc1OC (stereo unspecified)	none
CCOc1ccc(C(=O)NC(C)CCc2ccccc2)cc1 (stereo unspecified)	PME-1 primary 39
O=C(C1=C(O)C(=O)N(CCN2CCOCC2)C1c1ccc(Cl)cc1)c1cc2ccccc2o1 (stereo unspecified)	PP1 counter 18.6
COc1ccc(NC(=O)CCC(=O)OCC(=O)c2ccc(Oc3ccc([N+](=O)[O-])cc3)cc2)cc1	LYPLA2 inh 26
O=c1c2c3c(sc2nc(N2CCNCC2)n1-c1cccc(Cl)c1)CCCCC3	PP1 counter 15
COc1cc2nc(Nc3ccc(C)c(C)c3)nc(N)c2cc1OC	none
CC(=O)N1CCN(S(=O)(=O)c2ccc(S(=O)(=O)NCC(C)C)cc2)CC1	PP1 counter 16
COc1cc(/C=N/NC(=O)c2sc(N)c(C#N)c2C)cc(Br)c1O	PME-1 primary 31
Nn1cnc2cc3ccccc3cc2c1=O	none
Oc1c(CN2CCOCC2)cc(COCc2ccccc2)c2cccnc12	PP1 counter 16
COc1cccc(/C=N/NC(=O)c2ccc3nc[nH]c3c2)c1O	none
NC(=O)c1cc(N)ccc1N1CCCC1	none
Oc1ccc(/C=N/Nc2ccc(C(F)(F)F)cn2)c(O)c1	PME-1 primary 37
Cc1ccc(Nc2cc(C)c3ccc(O)cc3n2)cc1C	PP1 counter 17
COc1cc(N/N=C(\C)c2ccc(O)c(C)c2)nc(-c2ccccc2)n1	PME-1 primary 30
COc1ccccc1N1CCN(C(=O)C2CCC(Cn3c(=S)[nH]c4ccccc4c3=O)CC2)CC1 (stereo unspecified)	none
CN1CCN(c2ccccc2NC(=O)c2ccc(-c3cccc([N+](=O)[O-])c3)o2)CC1	none
CCOC(=O)c1ccc(NC(=O)C(=O)NCc2ccncc2)cc1	none
O=C(NNc1c2ccccc2nc2ccccc12)c1ccccc1O	PME-1 primary 54
CC(C)(c1ccccc1)c1ccc(OCC(O)CNC2CCN(Cc3ccccc3)CC2)cc1 (stereo unspecified)	PP1 counter 16.1
COc1ccccc1C(=O)N1CCc2ccccc21	none
COC(=O)c1ccc(CNC(=O)CNC(=O)c2sc3ccccc3c2Cl)cc1	none
CCN(c1ccccc1)S(=O)(=O)c1ccc(OC)c(NC(=O)CNCCc2ccccc2)c1	PME-1 primary 28
CC(=O)OC[C@H]1O[C@@H](n2ncc(=O)[nH]c2=O)[C@H](OC(C)=O)[C@@H]1OC(C)=O	none
NC(=O)c1ccc(N2CCN(c3ccc(O)cc3)CC2)c([N+](=O)[O-])c1	LYPLA2 inh 32
CC(=O)N1c2ccc(S(=O)(=O)N3CCC(C(=O)N4CCN(c5cccc(C(F)(F)F)c5)CC4)CC3)cc2CC1C (stereo unspecified)	none
COc1ccc2nc(-n3c(C)ccc3C)sc2c1	none
O=C(Cc1ccccc1)Nc1ccc(N2CCOCC2)cc1	none
COC(=O)CCC(=O)N1CCCC(N2CCN(c3cccc(C(F)(F)F)c3)CC2)C1 (stereo unspecified)	none
Cc1ccc(C)c(C(C)NC(=S)NCc2ccc(F)cc2)c1 (stereo unspecified)	none
O=C(c1ccc(-c2ccc(Cl)cc2)o1)N1CCN(c2ccc([N+](=O)[O-])cc2Cl)CC1	PP1 counter 16.2
CS(=O)(=O)c1ccc(Cl)c(NC(=O)CCN2C(=O)C3CC=CCC3C2=O)c1 (stereo unspecified)	none (no result: Fam108B counter)
COC(=O)c1c(NC(=O)CN2C(=O)NC3(CCc4ccccc4C3)C2=O)sc2c1CCCCC2 (stereo unspecified)	PP1 counter 15.4
O=C(COc1ccccc1F)Nc1cc(S(=O)(=O)Nc2cccc(Cl)c2)ccc1O	none (no result: Fam108B counter)
CC(C)(C)c1ccc(OCc2ccc(C(=O)N/N=C/c3ccc(O)c(O)c3)cc2)cc1	Fam108B counter 27
CCC(C)c1ccccc1NC(=S)NC(=O)c1ccco1 (stereo unspecified)	none
COc1cccc(C(=O)Nc2ccc(-c3nc4ccccc4o3)c(O)c2)c1	PP1 counter 15.6
CC(C)(C)c1ccccc1NC(=O)CN1C(=O)NC2(CCCCCC2)C1=O	none (no result: Fam108B counter)
COc1cc(NC(=O)c2sc3ncn(CC(=O)N4CCCC(C)C4)c(=O)c3c2C)cc(OC)c1OC (stereo unspecified)	PP1 counter 16.6
CCOC(=O)N/N=C(\CCC(=O)O)c1cccs1	none
Cc1[nH]c(N=Nc2ccccc2)nc1N=Nc1ccccc1	PME-1 primary 76
COc1ccccc1NS(=O)(=O)c1ccc(N/N=C/c2ccccc2OCC(=O)O)c([N+](=O)[O-])c1	PME-1 primary 54.5
CCN(c1ccc(NC(=O)CSCc2c(C)noc2C)cc1)C(C)C	none (no result: Fam108B counter)
N#Cc1c(N)nc2c3c(sc(=N)c2c1N)NC(=O)CC3c1c(F)cccc1Cl (stereo unspecified)	PME-1 primary 63
Cc1cc(N2C(=O)C(O)=C(C(=O)c3ccco3)C2c2cccc(Cl)c2)no1 (stereo unspecified)	none
CCOc1ccc(/C=C/C2=Cc3c(sc(NC(=O)CSc4n[nH]c(N)n4)c3C#N)C(C)(C)C2)cc1	PP1 counter 22
CC(C)CN(C(=O)COC(=O)CCc1nc2ccccc2s1)c1c(N)n(Cc2ccccc2)c(=O)[nH]c1=O	none
Cc1cccnc1Nc1nc(-c2ccc(O)c(O)c2)cs1	PME-1 primary 36
O=C(N/N=C/c1ccc(OCc2ccc(F)cc2)cc1)c1ccccc1	none
CCCCn1c(N)c(N(CC(C)C)C(=O)CC2CCCC2)c(=O)[nH]c1=O	none
Cc1ccc(NC(=O)Nc2ccc3c(c2)OCO3)c(Br)c1	PP1 counter 16.7
Cc1ccccc1/C=N/n1c(-c2cc(-c3ccccc3)n[nH]2)n[nH]c1=S	none
CC(NC(=O)COC(=O)C1CC2CCCC(C1)C2=O)c1ccccc1 (stereo unspecified)	none (no result: Fam108B counter)
COc1ccc2oc(C(=O)OCC(=O)N3CCN(S(=O)(=O)c4ccc(C)cc4)CC3)c(C)c2c1	PME-1 primary 31
O=C(Nc1ccc2c(c1)OCO2)Nc1ccc2c(c1)OCO2	none
CC(NC(=O)c1ccc(Br)o1)c1ccccc1 (stereo unspecified)	none
COc1cc(/C=C2/SC(=O)N(CC(=O)N3CCCC3)C2=O)ccc1Oc1ccc([N+](=O)[O-])cn1	none
CC(C)(NS(=O)(=O)OCC(Cl)(Cl)Cl)c1ccccc1	none
